The record followed here is PubChem BioAssay AID504444 (National Center for Advancing Translational Sciences (NCATS), 2011).

Out of some 360,000 compounds screened, about 7,500 (2.1%) were called active. Roughly 20% stayed inconclusive and do not appear here. The sample holds actives, similar compounds and a random draw of the others, so the mix is not that of the screen. Values without a mark were called inactive. Calls come from the whole dose curve; as a rule, active = well fitted inhibition curve with a large enough effect; inconclusive = small, poorly fitted or top-dose-only effect, or effect the other way; inactive = flat fitted curve, though single readings scatter.
% is set by controls: 0 for no effect and ±100 for the full control effect; potency is the fitted concentration of half-maximal effect.

The experiment can be described thus: Nrf2 qHTS screen for inhibitors. Note: nearly all actives have a fitted effect of over 60% in size. The note with it: A549 ARE-Fluc reporter, luciferase luminescence, 18-24 h; series mostly up to 46 µM; activity change, negative = inhibition: at the top concentration. In outline:
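A549 ARE_Fluc cells, 5000/well, 5% FBS OPTI-MEM; compounds in dose-response, 18-24 h at 37 °C/5% CO2; CellTiter-Fluor viability read (Ex 405/Em 525), then BugLite luciferase luminescence = Nrf2 activity.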
Consider `O=C1N[C@H](Cc2c[nH]c3ccccc23)COC(=O)[C@H](Cc2ccc(F)cc2)C/C=C\C[C@H]1CC(=O)N(CCO)Cc1ccccc1`, for which the “activity change, negative = inhibition” value was -16.1%.
As to `Cc1ccc(NC(=O)CCCNC(=O)c2ccc(Cl)cc2)cc1S(=O)(=O)N1CCCCC1`, the Potency was 16.4 µM (active).
Turning to `COc1ccc(NC(=O)/C(N=Nc2cccc(S(=O)(=O)Nc3ccc(SC(F)F)cc3)c2)=C(\C)O)cc1`, the “activity change, negative = inhibition” value was -4.71%.
As for `Cc1c(Cl)cccc1NC(=O)Cn1cc(C(=O)c2cccs2)c2ccccc21`, the Potency is 6.51 µM (active).
As to `CC1=NN(c2ccccc2)C(=O)C1C(=O)c1ccc([N+](=O)[O-])cc1` (stereo not drawn), the Potency was 25.9 µM (active).
Turning to `COc1ccc(CC(=O)N/N=C(\C)c2ccccn2)cc1`, the Potency was 14.6 µM (active).
Turning to `CC1CC(C)(C)n2c(O)c(N=NC(N)=S)c3cccc1c32` (stereo not drawn), the Potency was 14.6 µM (active).
Regarding `CC(C)c1cc(N=O)cc(C(C)C)c1O`, the “activity change, negative = inhibition” value is 15.6%.
Turning to `O=C1OC(Oc2ccc(Br)cc2)(c2ccccc2)c2ccccc21` (stereo not drawn), the “activity change, negative = inhibition” value is -9.2%.
Still for that read-out and setting: as for `Cc1ccc(S(=O)(=O)N2CCN(C(=O)Cn3c(=O)cnc4ccccc43)CC2)c(C)c1`, the figure is -5.38%.
Same read-out and setting: in the case of `Cn1nnnc1SCCCNCc1cccc(OCc2ccc(Cl)cc2)c1` it was 16.4%; in that of `COc1ccc(Cn2c(C(=O)O)c(CNCc3cccc(OC)c3)c3ccc(C)cc32)cc1`, -21.6%.
On to `Fc1ccc2[nH]c3c(N4CCN(Cc5ccc6c(c5)OCO6)CC4)ncnc3c2c1`, for which the Potency was 10.3 µM (active).
With `COC(=O)c1ccccc1NC(=O)Cn1c(=O)cc(C)c2c(C)nn(-c3cccc(Cl)c3C)c21`, the “activity change, negative = inhibition” value is 19.2%.
On the same count and under the same terms, as for `CC(C)(C)c1cc(C(=O)NN)n(Cc2ccc(Cl)cc2Cl)n1`, the figure is -13.1%; as for `CCOC(=O)c1cnc(SCc2nc(N)nc(Nc3ccc(OC)cc3)n2)nc1N`, -25.3%; as for `Cn1c(CNC(=O)c2ccco2)nnc1SCC(=O)N1CCN(c2ccccc2)CC1`, -11.5%.
In the case of `O=C(Cc1cccs1)N1CCCC(c2nc(-c3ccc(S(=O)(=O)N4CCCC4)cc3)no2)C1` (stereo not drawn), the Potency is 23.1 µM (active).
On to `COc1ccc(NS(=O)(=O)c2cccc(C(=O)NCCc3ccc(S(N)(=O)=O)cc3)c2)cc1`, for which the “activity change, negative = inhibition” value is 5.04%.
Consider `Cc1ccc(-c2cc(C(F)(F)F)c(C#N)c(SCC(=O)Nc3ccccc3)n2)cc1`, for which the “activity change, negative = inhibition” value was -4.07%.
As for `COc1ccc(NC(=O)C2CCCN(S(=O)(=O)c3cccc4cccnc34)C2)cc1` (stereo not drawn), the Potency was 23.1 µM (active).
With `C=CC[C@@H](CC(=O)N[C@H](CO)Cc1ccccc1)C(=O)N[C@H](C)COC(=O)[C@@H](CC=C)Cc1ccc(F)cc1`, the “activity change, negative = inhibition” value is -13%.
As for `O=C(COc1ccccc1F)NNC(=O)c1cc(Br)ccc1Cl`, the “activity change, negative = inhibition” value is 2.26%.
On the same count and under the same terms, in the case of `COc1ccc(-c2ccc3c(c2)C2CC3CCN2CCC#N)cc1` (stereo not drawn) it was 0.991%; in that of `Cc1cccc(C)c1NC(=S)N1CCCCCC1`, 7.37%.
In the case of `Cc1cccc(C(CC(=O)NCC2(c3ccccc3)CCCC2)c2ccccc2)c1O` (stereo not drawn), the Potency was 14.6 µM (active).
As for `Cc1ccc(NC(=O)CCC(=O)N2CCC(c3ccccc3)=N2)cc1S(=O)(=O)N1CCCCC1`, the “activity change, negative = inhibition” value is -25.3%.
Still for that read-out and setting: as for `CCc1ccnc(NC(=O)Nc2ccc(OCc3ccccc3)cc2)c1`, the figure is -9.72%.
For `CCCCCCSc1ccc(-c2nc3ccc(Cl)cn3c2NCc2ccccc2)cc1`, the “activity change, negative = inhibition” value is 6.14%.
Same read-out and setting: in the case of `Cc1cc2c(s1)c1cnn(Cc3c(F)cccc3Cl)c(=O)c1n2C` it was 16.9%; in that of `CC(=O)NCC(=O)NC1CCCc2c1cnn2-c1ccccc1F` (stereo not drawn), 19.1%.
With `CCCS(=O)(=O)N1CCCC(C(=O)N2CCN(c3ccccc3)CC2)C1` (stereo not drawn), the “activity change, negative = inhibition” value is 7.07%.
For the molecule `O=C(Nc1ncc([N+](=O)[O-])s1)C1COc2ccccc2O1` (stereo not drawn), the Potency was 14.6 µM (active).
In the case of `Cc1ccc(CN2CCC(CNC(=O)c3cnn(-c4ccc(C)cc4)c3C3CCN(C(=O)OC(C)(C)C)CC3)CC2)cc1`, the “activity change, negative = inhibition” value is -41.9%.
With `O=C(O)c1ccc(NC(=O)c2ccc(COc3ccc(Cl)cc3)o2)cc1`, the “activity change, negative = inhibition” value was 29.2%.
In the case of `CCOc1cc(C2C(C(=O)OC)=C(C)NC3=C2C(=O)c2ccccc23)ccc1O` (stereo not drawn), the “activity change, negative = inhibition” value was 8.61%.
Same read-out and setting: in the case of `CCC(=O)NC(Nc1nc2ccc(C)cc2s1)(C(=O)OC)C(F)(F)F` (stereo not drawn) it was 4.39%; in that of `Cc1ccc(NC(=O)Cn2cnc3c(OCc4ccccc4)ncnc32)cc1C`, -4.24%; in that of `CCn1cc(C(=O)N2CCN(c3cc(Cl)ccc3C)CC2)c(=O)c2cc(S(=O)(=O)N3CCCC3)ccc21`, -10.7%.
As to `Cc1ccccc1-n1c(=O)c2ccccc2n(Cc2ccc(F)cc2)c1=O`, the “activity change, negative = inhibition” value is 5.14%.
Turning to `Cn1nccc1CNC(=O)c1ccnn1C`, the “activity change, negative = inhibition” value is -3.22%.
The same measure, in the same setting: in the case of `Cc1ccc(-c2cc(C(=O)Oc3ccccc3Cl)no2)cc1C` it was 12.8%.
On the same count and under the same terms, as for `CN(C)C(=S)N=c1ssc(=S)n1Cc1ccco1`, the figure is -1.23%; as for `CC(=O)NCCNC(=O)c1cc(-c2cccc3ccccc23)nc2ccccc12`, 7.96%; as for `CCN(CC)CCn1c(N)c(S(=O)(=O)c2ccccc2)c2nc3ccccc3nc21`, -2.15%.
Still for that read-out and setting: in the case of `C#CCOc1ccc(C2CC(=O)Nc3c2c(C)nn3-c2nc(C)cc(C)n2)cc1` (stereo not drawn) it was 6.44%.
On to `COc1ccc(N(C)S(=O)(=O)c2ccc3c(c2)CC(C)N3C(=O)C2CC2)c(OC)c1` (stereo not drawn), for which the “activity change, negative = inhibition” value was -21.9%.
On the same count and under the same terms, in the case of `Cc1ccc(-n2c(=O)c3cccnc3n2CC(=O)NCc2ccc(F)cc2)cc1C` it was -7.78%.
